This is a sample that favours compounds with a hit; in the whole collection about 2.3% have one here.
BRCT PPI green = inhibitors of human BRCA1 BRCT-phosphoprotein interaction (green fluorophore); P38398; BRCA1 BRCT-phosphopeptide binding, green fluorescence polarization; AID 875; 75,000 compounds, 0.05% hits; Potency, µM (top dose mostly 76.9 µM), without a hit: at the top dose activity change, negative = inhibition, usual class: inhibitors;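 note: potency is the fitted concentration of half-maximal effect; plate controls were peptide without protein for full effect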
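Fluorescence polarization: His-tagged BRCT (~35 kDa BRCA1 C-terminus, 250 nM) bound to 100 nM fluorescein-labeled phosphorylated 10-aa BACH1 peptide, pH 7.3 phosphate buffer with DTT and Tween 20. Compounds incubated 12 min at room temperature; inhibition read as lowered polarization.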
TsaE inh = displaces an ADP probe from E. coli YjeE (TsaE). AID 605. P0AF67. Potency, µM. 71,000 compounds, 0.05% hits. purified YjeE enzyme, qHTS inhibition assay
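Fluorescence polarization of a BODIPY Texas Red–ADP probe (2 uM) bound to purified YjeE (10 uM) was read after 15 min room-temperature incubation with compounds. Loss of polarization marks inhibitors; ADP serves as titrated control.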
BRCT PPI red = inhibitors of human BRCA1 BRCT-phosphoprotein interaction (red fluorophore); 75,000 compounds, 0.03% hits; BRCT-phosphopeptide binding, red fluorescence polarization; Potency, µM (titrated, usually from 76.9 µM), for the others: top-dose activity change, negative = inhibition, actives largely listed as inhibitors; AID 892; P38398; note: % is set by controls: 0 for no effect and ±100 for the full control effect
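Fluorescence polarization: 100 nM His-tagged BRCA1 BRCT with 100 nM TAMRA-labelled phospho-BACH1 decapeptide, phosphate buffer pH 7.3 with 150 mM NaCl, DTT, 0.01% Tween 20; 12 min RT. Binding inhibition seen as FP decrease.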
Tau fil binding = binds recombinant human tau filaments. AID 596. Potency, µM (highest dose often 57.1 µM), without a hit: at the top dose activity change, negative = inhibition. 71,000 compounds, 2% hits. recombinant tau filaments, thioflavin S fluorescence, 15 h; filaments grown with octadecylsulfate alongside compound;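 note: potency is the fitted concentration of half-maximal effect; % is set by controls: 0 for no effect and ±100 for the full control effect; actives lower thioflavin S fluorescence by blocking filaments or displacing dye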
Target sequence (P10636 whole entry, looked up): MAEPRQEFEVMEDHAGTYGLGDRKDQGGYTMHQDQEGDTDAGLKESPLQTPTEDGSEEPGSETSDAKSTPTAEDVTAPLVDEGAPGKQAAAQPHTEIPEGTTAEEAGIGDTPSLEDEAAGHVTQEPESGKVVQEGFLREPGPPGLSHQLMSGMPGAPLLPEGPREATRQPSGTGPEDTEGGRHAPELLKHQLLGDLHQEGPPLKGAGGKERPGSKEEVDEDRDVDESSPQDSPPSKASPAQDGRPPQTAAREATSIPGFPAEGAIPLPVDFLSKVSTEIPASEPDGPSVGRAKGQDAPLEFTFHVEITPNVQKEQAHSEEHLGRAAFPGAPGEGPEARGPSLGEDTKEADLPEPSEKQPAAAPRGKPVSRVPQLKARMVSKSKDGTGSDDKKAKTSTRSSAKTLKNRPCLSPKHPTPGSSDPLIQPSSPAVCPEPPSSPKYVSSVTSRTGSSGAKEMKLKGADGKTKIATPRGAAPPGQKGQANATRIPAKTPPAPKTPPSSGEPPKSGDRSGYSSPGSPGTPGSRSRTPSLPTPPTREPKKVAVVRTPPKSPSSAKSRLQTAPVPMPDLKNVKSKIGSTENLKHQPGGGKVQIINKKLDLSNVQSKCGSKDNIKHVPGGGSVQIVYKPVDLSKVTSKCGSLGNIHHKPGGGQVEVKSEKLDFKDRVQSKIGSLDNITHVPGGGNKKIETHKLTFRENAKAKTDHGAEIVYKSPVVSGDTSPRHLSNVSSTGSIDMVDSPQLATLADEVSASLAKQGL
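Tau 2 uM in ThS buffer dispensed; compound added; 60 uM ODS added (finals 1 uM tau, 30 uM ODS); 15 h 37 C; fluor ex450/em510.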
Hsp90 Hop PPI = changes Hsp90-Hop TPR2A binding signal, up or down; AlphaScreen TPR2A-His6 binding biotin-Hsp90 C-terminal peptide; Potency, µM (highest dose often 57 µM), for the others: top-dose activity change, negative = inhibition; 71,000 compounds, 0.44% hits; active = well fitted curve in either direction with a large enough effect; inconclusive = small, poorly fitted or top-dose-only effect, or another doubt; note: potency is the fitted concentration of half-maximal effect; % is set by controls: 0 for no effect and ±100 for the full control effect
DNA Pol III inh = blocks replication by bacterial DNA polymerase III holoenzyme. reconstituted DNA polymerase III holoenzyme replication, biochemical. Potency, µM (top dose mostly 57.1 µM), inactives show at the top dose activity change, negative = inhibition. 71,000 compounds, 0.25% hits. AID 603; note: potency is the fitted concentration of half-maximal effect; % is set by controls: 0 for no effect and ±100 for the full control effect
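Reconstituted *E. coli* holoenzyme (0.35 nM Pol III, 1 nM beta, 154 nM SSB, 2 nM primase) was preincubated with compound for 15 min at RT. Synthesis on 1.4 nM ssM13Gori ran 35 min, then was stopped with PicoGreen/EDTA and read as dsDNA fluorescence.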
* = called active by the depositor; ! = not active in a repeat; [ ] = dose if it differs, or a comment. Unless noted, calls come from the whole dose curve; as a rule, active = well fitted curve in the direction sought with a large enough effect; inconclusive = small, poorly fitted or top-dose-only effect, or another doubt; inactive = no such curve, though single readings can be large; an effect the other way counts as inactive or inconclusive.

Results for COCCOC(=O)C1=C(C)NC(C)=C(C(=O)OC(C)C)[C@@H]1c1cccc([N+](=O)[O-])c1 ?
BRCT PPI green: -2%[3.08 µM]; TsaE inh: inactive; BRCT PPI red: -4%; Tau fil binding: 32µM*!; Hsp90 Hop PPI: -13%; DNA Pol III inh: -2%

Results for Cc1nn(-c2ccccc2)c2[nH]c(=O)c(CNc3ccc(N4CCOCC4)cc3)cc12 ?
BRCT PPI green: 6%; TsaE inh: inactive; BRCT PPI red: -2%; Tau fil binding: 20µM*; Hsp90 Hop PPI: inconclusive; DNA Pol III inh: -4%

Results for CCOc1ccc(NCc2nnc(SCC(=O)Nc3cc(C)on3)n2-c2ccc(OC)cc2)cc1 ?
BRCT PPI green: -3%; TsaE inh: inactive; BRCT PPI red: 0%; Tau fil binding: 16µM*; Hsp90 Hop PPI: -23%; DNA Pol III inh: -6%

What do the screens show for `COc1cc(C(=O)O[C@@H]2CC(C)=CC[C@@]3(C)CC[C@](O)(C(C)C)[C@H]23)ccc1O`?
TsaE inh: inactive; Tau fil binding: 40µM*; Hsp90 Hop PPI: -5%; DNA Pol III inh: -2%

How did COc1ccc(-c2cc(C(F)(F)F)n3nc(C(=O)Nc4cc(C)on4)cc3n2)cc1OC do in these assays?
BRCT PPI green: -4%; TsaE inh: inactive; BRCT PPI red: 1%; Tau fil binding: 1.6µM*; Hsp90 Hop PPI: -3%; DNA Pol III inh: 8%

Results for O=c1c(-c2cc(F)cc(F)c2)nc2cnc(N3CCNCC3)nc2n1C1CC1 ?
BRCT PPI green: 0%; TsaE inh: inactive; BRCT PPI red: 1%; Tau fil binding: 177%; Hsp90 Hop PPI: 6%; DNA Pol III inh: -8%

Results for CCOC(=O)N1CCN(c2nc3ccccc3nc2C(C#N)S(=O)(=O)c2ccc(C)cc2)CC1 (centres undefined) ?
BRCT PPI green: 1%; TsaE inh: inactive; BRCT PPI red: 1%; Tau fil binding: 17%; Hsp90 Hop PPI: -2%; DNA Pol III inh: -11%

What do the screens show for `CN=C(NC#N)Nc1ccc(C2=NNC(=O)C[C@@H]2C)cc1`?
BRCT PPI green: -1%; TsaE inh: inactive; BRCT PPI red: -1%; Tau fil binding: 40µM*!; Hsp90 Hop PPI: 1%; DNA Pol III inh: -4%

How did CCn1c(=N)c(C(=O)NCc2cccnc2)cc2c(=O)n3cccc(C)c3nc21 do in these assays?
BRCT PPI green: -2%; TsaE inh: inactive; BRCT PPI red: 2%; Tau fil binding: -6%; Hsp90 Hop PPI: -9%; DNA Pol III inh: -10%

Results for O=S(=O)(O)c1ccc2c(N=Nc3cccc4ccccc34)c(O)c(S(=O)(=O)O)cc2c1 ?
BRCT PPI green: -25%[15.4 µM]; TsaE inh: inactive; BRCT PPI red: -18%[15.4 µM]; Tau fil binding: -11%[11.4 µM]; Hsp90 Hop PPI: -29%[11 µM]; DNA Pol III inh: -9%[11.4 µM]

Results for Cc1cc(C)c2cc(C#N)c(SCC(=O)NCc3ccco3)nc2c1 ?
BRCT PPI green: 12%; TsaE inh: inactive; BRCT PPI red: -2%; Tau fil binding: 20µM*; Hsp90 Hop PPI: -4%; DNA Pol III inh: -20%

Results for O=c1c2ccccc2sc2nc(C3CCCCC3)n(Cc3ccco3)c(=O)c12 ?
BRCT PPI green: -3%; TsaE inh: inactive; BRCT PPI red: -1%; Tau fil binding: 10µM*; Hsp90 Hop PPI: -7%; DNA Pol III inh: -4%

Results for N[C@@H](CO)C(=O)NNCc1ccc(O)c(O)c1O ?
BRCT PPI green: 1%[34.4 µM]; TsaE inh: inactive; BRCT PPI red: 0%[34.4 µM]; Tau fil binding: 10%[25.6 µM]; Hsp90 Hop PPI: inconclusive; DNA Pol III inh: 7%[25.6 µM]

Results for Cc1ccc2nsnc2c1S(=O)(=O)NCc1cccnc1 ?
BRCT PPI green: -3%; TsaE inh: inactive; BRCT PPI red: 0%; Tau fil binding: -7%; Hsp90 Hop PPI: -2%; DNA Pol III inh: -7%

What do the screens show for `Cc1cc(Nc2ccccc2N2CCOCC2)n2ncnc2n1`?
BRCT PPI green: 0%; TsaE inh: inactive; BRCT PPI red: -3%; Tau fil binding: 20µM*; Hsp90 Hop PPI: -11%; DNA Pol III inh: -6%

Results for CNC1CC(N)[C@H](O)[C@@H](O[C@@H]2OC(CO)C3OC4(OC(C(N)CO)C(O)C(O)C4O)O[C@@H]3[C@H]2O)C1O (some centres undefined) ?
BRCT PPI green: 1%; BRCT PPI red: 0%

What do the screens show for `c1csc(-c2nc3ccccc3[nH]2)c1`?
BRCT PPI green: -2%; TsaE inh: inactive; BRCT PPI red: 0%; Tau fil binding: -4%; Hsp90 Hop PPI: -2%; DNA Pol III inh: -2%

Results for CCc1cccc2nc3c(c([Si](CC)(CC)CC)c12)Cn1c-3cccc1=O ?
BRCT PPI green: 23%; TsaE inh: inactive; BRCT PPI red: -2%; Tau fil binding: 20µM*; Hsp90 Hop PPI: 25µM*; DNA Pol III inh: 1%

How did Oc1ccc(C=Nc2ccc(N3CCOCC3)cc2)c(O)c1 do in these assays?
BRCT PPI green: 12%; TsaE inh: inactive; BRCT PPI red: -2%; Tau fil binding: 20µM*; Hsp90 Hop PPI: -21%; DNA Pol III inh: -15%

How did COCCn1c(=O)c(-c2cccc(C#N)c2)nc2cnc(OC)nc21 do in these assays?
BRCT PPI green: -2%; TsaE inh: inactive; BRCT PPI red: 1%; Tau fil binding: -1%; Hsp90 Hop PPI: -8%; DNA Pol III inh: -12%

Results for O=C(N/N=C/c1ccccc1O)c1cc(-c2ccccc2)n[nH]1 ?
BRCT PPI green: 2%; BRCT PPI red: 5%

What do the screens show for `CSc1nc(N)c2ncn([C@H]3O[C@H](COP(=O)(O)OP(=O)(O)OP(=O)(O)O)[C@@H](O)[C@@H]3O)c2n1`?
BRCT PPI green: -5%; TsaE inh: 79µM*; BRCT PPI red: -1%; Tau fil binding: inconclusive; Hsp90 Hop PPI: -3%; DNA Pol III inh: -3%

Results for CCOCCCn1c(=N)c(C(N)=S)cc2c(=O)n3cccc(C)c3nc21 ?
BRCT PPI green: 3%; TsaE inh: inactive; BRCT PPI red: 1%; Tau fil binding: 159%; Hsp90 Hop PPI: -23%; DNA Pol III inh: 25µM*

Results for Cc1cccc(Nc2nn3c(=O)c4ccccc4nc3s2)c1 ?
BRCT PPI green: 0%; TsaE inh: inactive; BRCT PPI red: 2%; Tau fil binding: 28%; Hsp90 Hop PPI: 6%; DNA Pol III inh: 3.2µM*

What do the screens show for `COc1cc(N=C(N)N=C(N)N)c2ncccc2c1`?
BRCT PPI green: -1%[15.4 µM]; TsaE inh: inactive; BRCT PPI red: 0%[15.4 µM]; Tau fil binding: 4%[11.4 µM]; Hsp90 Hop PPI: -9%[11 µM]; DNA Pol III inh: -8%[11.4 µM]

Results for Cc1cc2c(nc1C)CCCN2C[C@H](O)CN1CCCc2nc(-c3ccc(Br)cc3)ccc21 ?
BRCT PPI green: 0%[15.4 µM]; BRCT PPI red: 1%[15.4 µM]
